Reference: PubChem BioAssay AID431 (Sanford-Burnham Center for Chemical Genomics, 2006)
Among all 63,000 compounds or so, about 1,100 (1.7%) were called active. The sample holds actives, similar compounds and a random draw of the others, so the mix is not that of the screen. Measured potencies and affinities stand elsewhere. A number with no mark means an inactive call.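 Rule for the calls: active = compounds whose percent cytotoxicity in the single-dose primary screen, scaled between solvent and toxic-drug controls, exceeds 50; inactive = the rest.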

Assay: viability loss of HPDE-C7K cells – cell-based, fluorescence, HTS, primary screen (AID 431);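 note: 0% = DMSO solvent wells and 100% = doxorubicin-treated wells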
Details: HPDE-C7K KRASV12 cells, Alamar Blue viability, 48 h; at 10 µM; active compounds read high

SMILES | cytotoxicity
Clc1ccc(C2=Nn3c(nnc3-c3n[nH]c4c3CCC4)SC2)cc1 | 25.9%
CCn1c2ccccc2c2cc(NC(=O)CSc3nnnn3-c3ccccc3)ccc21 | 5.6%
COc1cccc2c1C(=O)c1c(O)c3c(c(O)c1C2=O)C[C@@](O)(C(=O)CO)C[C@@H]3O[C@H]1C[C@H](N)[C@H](O)[C@H](C)O1 | 98.7% (active)
Cc1cccn2c(=O)c3cc(C(=O)N4CCN(C(=O)c5ccco5)CC4)n(C)c3nc12 | -8.8%
CC(C)(C)c1cc(NC(=O)c2cccnc2)no1 | -7.8%
COc1ccc(OCC(=O)Nc2ccccc2C(=O)N2CCCC2)cc1 | -0.2%
Cc1cc(NC(=O)C2CC(c3cccc(Br)c3)=NO2)no1 (stereo unspecified) | -11%
CCCCCCOC(=O)C(C#N)c1nc2ccccc2nc1N1CCN(C)CC1 (stereo unspecified) | 70.2% (active)
CC(C)(C)OC(=O)N1CCC[C@@H]1C(=O)N1CCC(C(=O)O)CC1 | 8.3%
CCOC(=O)c1[nH]c2c(c1C)C(=O)CC(c1ccc(OCC)c(OC)c1)C2 (stereo unspecified) | -1.2%
Cc1oc2cc(O)cc(C)c2c(=O)c1-c1cnn(-c2ccccc2)c1 | 61.3% (active)
COc1cccc(C(=O)c2sc(NC(C)C)nc2N)c1 | 72.7% (active)
COc1ccccc1/C=N/n1cnnc1 | -11.3%
O=C(c1ccc(S(=O)(=O)N2CCCC2)cc1)N1CCN(Cc2ccc3c(c2)OCO3)CC1 | 4.3%
CC(C)c1nc(SCC(=O)NCc2ccccc2)n[nH]1 | -9.2%
O=C1CN(C(=O)c2cccs2)c2ccccc2N1 | -12.5%
CCCCN(CC)S(=O)(=O)c1ccc(C(=O)Nc2nnc(CSC)o2)cc1 | 8.9%
COc1cccc(CN(C)CC(=O)NC(=O)NCc2ccco2)c1 | -9.5%
CC(=O)Nc1nonc1NC(C)=O | -9.1%
Cn1nnnc1SCCNC/C=C/c1ccccc1 | 14.4%
O=C(c1cc(-c2cccs2)on1)N1CCN(c2ccccc2)CC1 | 50.8% (active)

SMILES | cytotoxicity
Cc1[nH]n2c(=O)cc(C(C)C)nc2c1-c1ccccc1 | 28.7%
Clc1ccc(OCc2nc(-c3ccccn3)no2)c(Br)c1 | 13.1%
Cc1ccc(C(=O)CSC2=C(C#N)C(c3ccco3)C3=C(CCCC3=O)N2)cc1 (stereo unspecified) | 77.3% (active)
Cc1nnc(SCC(=O)N2CCN(S(=O)(=O)c3ccccc3)CC2)[nH]c1=O | 1.8%
O=C(CCN1C(=O)C2C3C=CC(C3)C2C1=O)NCc1cccnc1 (stereo unspecified) | -6.8%
O=C(Cn1c(=O)oc2cc(S(=O)(=O)NCc3ccccc3)ccc21)NCc1ccco1 | 2.7%
CC(C)CCn1cnc2c(cnn2-c2ccc(F)cc2)c1=O | -10.9%
O=C(NCc1nc2ncc(Br)cc2[nH]1)c1ccccc1 | -7.6%
c1ccc2c(c1)[nH]c1c(NCC3CCCO3)ncnc12 (stereo unspecified) | 6.1%
COC(=O)c1ccc(C)c(NS(=O)(=O)c2ccc(OC)cc2)c1 | 65.2% (active)
CCN(CC)C(=O)c1sc(NC(=O)Cc2cccs2)c(C#N)c1C | -10.4%
FC(F)(F)c1cc(-c2ccco2)nc(-n2nnc3ccccc32)n1 | 3.9%
Nc1c(NC2CCCCC2)c2ccccc2oc1=O | -25.2%
N=c1c2c(-c3ccccc3)c(-c3ccccc3)oc2ncn1CCCN1CCOCC1 | 55.5% (active)
CCN(CC(=O)Nc1ccc2c(c1)OCCO2)C(=O)C1CCCCC1 | -7.3%
O=S(=O)(Nc1cccc2ncccc12)c1cccs1 | 25.3%
O=C(Nc1ccc2c(c1)nc1n2CCN(C2CCCCC2)C1)c1ccco1 | -30.2%
CNc1nc(C)c(C(=O)OCc2ccccc2)s1 | -0.8%
Cc1nn(-c2ccccc2)c(C)c1C(=O)OCC(=O)Nc1ccc2c(c1)OCO2 | -6.3%
N#CC1=C2SCN(Cc3ccccc3)CN2C(=O)CC1c1cccs1 (stereo unspecified) | -0.4%
CCOc1cc2c(C)cc(=O)oc2cc1Cl | 0.2%

SMILES | cytotoxicity
OCCN(CCO)c1ncnc2c1sc1nc(N3CCOCC3)c3c(c12)CCCC3 | 34.4%
O=C1NC2(CCCC2)N=C1c1ccc(Cl)cc1 | -2.2%
CCOC(=O)c1cnn2c(C)cc(-c3ccc(F)cc3)nc12 | -18.9%
C=CCn1c(COc2ccccc2)nnc1SCC(=O)C(C)(C)C | 8.4%
COc1ccc(-c2nc(N)ncc2Oc2ccccc2Br)c(O)c1 | 3.7%
COc1ccc(OC)c(S(=O)(=O)NCc2cccnc2)c1 | -4.2%
Cn1c(NCCCO)nc2c(c1=O)C1(CCCCC1)Cc1ccccc1-2 | 51.9% (active)
COc1cccc(C2/C(=C(/O)c3cnn(-c4ccccc4)c3C)C(=O)C(=O)N2CCN(C)C)c1OC (stereo unspecified) | 11.3%
CCOc1ccc(N2CCCCn3c2nc2c3c(=O)[nH]c(=O)n2C)cc1 | -9%
CCOc1ccc(Nc2cc(C)nc(-n3nc(C)cc3C)n2)cc1 | 40.7%
Cc1ccccc1N1CCN(C(=O)C2CCCCC2)CC1 | -1%
Cc1cc(NC(=O)c2c(F)c(F)c(F)c(F)c2F)no1 | -11.5%
COc1cc(-c2nnc3n2N=C(c2ccccc2)CS3)cc(OC)c1OC | 63.5% (active)
CCOC(=O)CSc1nc(N)c(C#N)c(-c2ccc(OC)cc2)c1C#N | -14.8%
CC1N=C2c3ccccc3N=C(SCc3cc(=O)n4cc(Cl)ccc4n3)N2C1=O (stereo unspecified) | 5.7%
CCn1c(C(=O)NCc2ccccn2)cc2sccc21 | -5.6%
CSc1nc2cc(Cl)ccc2s1 | -3.5%
Cc1cc(C)c2nc(NC3=NCN(CCN4CCOCC4)CN3)nc(C)c2c1 | -2%
O=C(NCc1ccncc1)c1c(F)c(F)c(F)c(F)c1F | -8.2%
